Where a name gives a salt, the structure may show the parent alone. ± gives the standard deviation.
These molecules were tested on Jurkat (assay: cell count relative to DMSO control (fraction of control); higher = more cells (less growth inhibition)). Settings: 48 h.
For CC(=O)O[C@]1(C(C)=O)CC[C@H]2[C@@H]3C[C@H](C)C4=CC(=O)CC[C@]4(C)[C@H]3CC[C@@]21C [Medroxyprogesterone Acetate] (concentration: 25 µM), the cell count was 0.352 ± 0.042.
C[C@]12C=CC(=O)C=C1CC[C@@H]1[C@@H]2C(=O)C[C@@]2(C)[C@H]1CC[C@]2(O)C(=O)CO [Prednisone] (concentration: 25 µM) showed a cell count of 0.689 ± 0.13.
With O=NN(CCCl)C(=O)NCCCl [Carmustine] (concentration: 25 µM) the cell count was 0.767 ± 0.014.
CCOC(=O)C1=C(C)NC(C)=C(C(=O)OC)C1c1cccc(Cl)c1Cl (centres undefined) [Felodipine] (concentration: 25 µM) gave a cell count of 0.922 ± 0.12.
With CC(C)[C@H](N)C(=O)OCC(CO)OCn1cnc2c(=O)[nH]c(N)nc21 (some centres undefined) [Valganciclovir·HCl] (concentration: 25 µM) the cell count was 0.892 ± 0.099.
For O=C1CC2(CCCC2)CC(=O)N1CCCCN1CCN(c2ncccn2)CC1 [Buspirone·HCl] (concentration: 25 µM), the cell count was 0.96 ± 0.097.
Molecule CN(C)CC[C@@H](c1ccc(Cl)cc1)c1ccccn1 [Dexchlorpheniramine Maleate] (concentration: 25 µM) has a cell count of 0.526 ± 0.17.
Molecule CC(C)c1nc(CN(C)C(=O)N[C@H](C(=O)N[C@@H](Cc2ccccc2)C[C@H](O)[C@H](Cc2ccccc2)NC(=O)OCc2cncs2)C(C)C)cs1 [Ritonavir] (concentration: 25 µM) has a cell count of 0.564 ± 0.14.
CCOC(=O)[C@H](CCc1ccccc1)N[C@@H](C)C(=O)N1Cc2cc(OC)c(OC)cc2C[C@H]1C(=O)O [Moexipril·HCl] (concentration: 25 µM) showed a cell count of 0.587 ± 0.074.
CCCC1O[C@@H]2C[C@H]3[C@@H]4CCC5=CC(=O)C=C[C@]5(C)[C@H]4[C@@H](O)C[C@]3(C)[C@]2(C(=O)CO)O1 (some centres undefined) [Budesonide] (concentration: 25 µM) was tested, and the cell count was 0.799 ± 0.046.
C#Cc1cccc(Nc2ncnc3cc(OCCOC)c(OCCOC)cc23)c1 [Erlotinib] (concentration: 25 µM) was tested, and the cell count was 0.666 ± 0.04.
Work on CCC(=O)O[C@]1(C(=O)CCl)[C@@H](C)C[C@H]2[C@@H]3C[C@H](F)C4=CC(=O)C=C[C@]4(C)[C@@]3(F)[C@@H](O)C[C@@]21C [Halobetasol Propionate] (concentration: 25 µM) yielded a cell count of 0.883 ± 0.12.
Nc1ncn([C@@H]2O[C@H](CO)[C@@H](O)[C@H]2O)c(=O)n1 [Azacitidine] (concentration: 25 µM) showed a cell count of 0.668 ± 0.11.
CN(C)CCc1c[nH]c2ccc(C[C@H]3COC(=O)N3)cc12 [Zolmitriptan] (concentration: 25 µM) gave a cell count of 0.419 ± 0.11.
CC(=O)OCC(=O)[C@@]1(O)CC[C@H]2[C@@H]3CCC4=CC(=O)CC[C@]4(C)[C@H]3[C@@H](O)C[C@@]21C [Hydrocortisone Acetate] (concentration: 25 µM) gave a cell count of 0.716 ± 0.12.
NC(N)=Nc1nc(CSCC/C(N)=N/S(N)(=O)=O)cs1 [Famotidine] (concentration: 25 µM) was tested, and the cell count was 1.19 ± 0.12.
N=C(N)N [Guanidine·HCl] (concentration: 25 µM) showed a cell count of 1.02 ± 0.096.
Molecule CC(C)C[C@H](NC(=O)[C@H](Cc1ccccc1)NC(=O)c1cnccn1)B(O)O [Bortezomib] (concentration: 25 nM) has a cell count of 0.112 ± 0.11.
In the case of C[C@@H]1O[C@@H]1P(=O)(O)O [Fosfomycin Calcium] (concentration: 25 µM), the cell count is reported as 0.474 ± 0.19.
CCCCc1oc2ccccc2c1C(=O)c1cc(I)c(OCCN(CC)CC)c(I)c1 [Amiodarone·HCl] (concentration: 2.5 µM) was tested, and the cell count was 0.616 ± 0.12.
Work on C[C@@H](CN1CC(=O)NC(=O)C1)N1CC(=O)NC(=O)C1 [Dexrazoxane] (concentration: 25 µM) yielded a cell count of 0.411 ± 0.11.
Molecule C[C@](N)(Cc1ccc(O)c(O)c1)C(=O)O [Methyldopa Sesquihydrate (L-Α-Methyl-Dopa Sesquihyrate)] (concentration: 25 µM) has a cell count of 0.834 ± 0.052.
OC(CCN1CCCCC1)(c1ccccc1)C1CCCCC1 (centres undefined) [Trihexyphenidyl·HCl] (concentration: 25 µM) showed a cell count of 1.05 ± 0.066.
In the case of CC(=O)O[C@H]1C[C@@H]2CC[C@@H]3[C@H](CC[C@@]4(C)[C@H]3C[C@H]([N+]3(C)CCCCC3)[C@@H]4OC(C)=O)[C@@]2(C)C[C@@H]1N1CCCCC1 [Vecuronium Bromide] (concentration: 25 µM), the cell count is reported as 0.294 ± 0.13.
